Screening results: PubChem BioAssay, several laboratories
Compounds with a hit are over-represented: about 2% of the library has one in this group of screens.
PG9 binder: binds the HIV-1 gp120 antibody PG9; 360,000 tested, 0.43% active; TR-FRET gp120-PG9 antibody binding; inhibition, % at 6.7 µM; AID 624416; in the data active means inhibition above about 8.5%
NR1D1 modulator: modulates human Rev-erb alpha binding to DNA | P20393 | activity, % at 10 µM | 370,000 tested, 0.79% active | AID 1259318 | Rev-erbα–FITC-DNA binding, fluorescence polarization, 90 min;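 active means activity above about 14%, limit read from the data; passing the limit was not always enough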;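 further: 0% = DMSO wells with 35 nM protein and 100% = DMSO wells with 750 nM protein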
Granule exo inh: lytic granule exocytosis inhibition; TALL-104 LAMP-1 surface exposure, flow cytometry; cells stimulated with thapsigargin and PMA; inhibition, % at 10 µM; 360,000 tested, 0.66% active; AID 651702;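 active means inhibition above about 55%, limit read from the data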
VLA-4 inh: inhibition in a human VLA-4 binding assay; P13612; VLA-4 expressing cells, ligand binding flow cytometry; inhibition, % (about 7 µM as worked out from the volumes in the protocol); 330,000 tested, 0.2% active; in the data active means inhibition above about 50%
ABCB6 inh 2: human ABCB6 transporter inhibition; AID 602162; K562-ABCB6 porphyrin accumulation, flow cytometry, 1 h; stronger effect = lower value; fluorescence ratio to DMSO, % at 10 µM; Q9NP58; 360,000 tested, 0.19% active;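 active means fluorescence ratio to DMSO below 75%, the collection mean minus 3 SD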;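 further: signal is porphyrin accumulated inside mitochondria; 100% equals median channel fluorescence of DMSO control wells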
Target sequence (Q9NP58 whole entry, looked up): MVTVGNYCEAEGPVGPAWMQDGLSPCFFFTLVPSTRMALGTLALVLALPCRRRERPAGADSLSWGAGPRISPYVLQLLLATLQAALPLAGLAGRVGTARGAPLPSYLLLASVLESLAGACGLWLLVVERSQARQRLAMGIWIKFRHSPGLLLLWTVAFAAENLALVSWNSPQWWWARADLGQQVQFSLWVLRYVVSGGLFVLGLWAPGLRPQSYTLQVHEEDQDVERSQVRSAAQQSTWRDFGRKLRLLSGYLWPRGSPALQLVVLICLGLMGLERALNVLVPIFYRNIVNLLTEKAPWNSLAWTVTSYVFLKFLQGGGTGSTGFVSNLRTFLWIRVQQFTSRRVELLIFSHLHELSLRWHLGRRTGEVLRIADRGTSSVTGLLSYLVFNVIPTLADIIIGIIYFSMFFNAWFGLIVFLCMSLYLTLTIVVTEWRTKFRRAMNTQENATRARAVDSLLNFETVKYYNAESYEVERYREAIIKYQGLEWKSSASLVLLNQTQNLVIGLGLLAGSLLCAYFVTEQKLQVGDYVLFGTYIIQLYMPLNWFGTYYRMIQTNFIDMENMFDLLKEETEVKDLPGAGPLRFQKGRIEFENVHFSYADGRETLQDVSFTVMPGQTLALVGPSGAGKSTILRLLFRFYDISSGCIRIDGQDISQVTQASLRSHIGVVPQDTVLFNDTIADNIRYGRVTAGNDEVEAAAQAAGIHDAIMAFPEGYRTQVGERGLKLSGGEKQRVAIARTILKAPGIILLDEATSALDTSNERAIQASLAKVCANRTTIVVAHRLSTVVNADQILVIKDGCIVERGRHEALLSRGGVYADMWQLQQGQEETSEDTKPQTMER
VLA-4 allo CP: human VLA-4 allosteric modulation in cherry picked compounds | AID 2813 | inhibition, % at 6.7 µM | U937 cells, HUTS-21 LIBS mAb binding, flow cytometry; LDV ligand present at threefold Kd | shares compounds with VLA-4 inh | 1,300 tested, 2% active; in the data active means inhibition above about 40%;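 further: 0% = ligand without compound and 100% = no ligand background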
* marks the source's active call; other numbers are inactive results; · = not tested or not shown.

SMILES | PG9 binder | NR1D1 modulator | Granule exo inh | VLA-4 inh | ABCB6 inh 2 | VLA-4 allo CP
Nc1[nH]c(C(=O)c2ccccc2)c(-c2ccc3c(c2)OCO3)c1C(=O)NCCc1c[nH]c2ccccc12 | 0 | 2 | · | · | · | ·
CCOC(=O)C(=CNc1ccccc1C)C(=O)OCC | 3 | -7 | -1 | -1 | 91 | ·
Cc1cc(N2CCN(C(=O)OC(C)(C)C)C[C@@H]2C)ccc1N1CCS(=O)(=O)CC1 | -2 | 3 | · | · | · | ·
COc1cc(S(=O)(=O)NCc2ccc3c(c2)OCO3)c(OC)cc1C | 0 | 5 | -6 | 14 | 101 | ·
CCOC(=O)C1=NOC(C(=O)NCCO)(C(=O)C2CC2)C1 (stereo not drawn) | · | -3 | · | · | · | ·
CC(=O)N1C[C@H]2CON(C)[C@H]2C[C@H]1c1ccccc1-c1ccccc1 | -1 | 4 | · | · | · | ·
COc1ccc(S[C@]2(C(=O)N(C)C)CC(=O)N(c3ccsc3)[C@@H]2c2ccc(OC)cc2)cc1 | · | 0 | · | · | · | ·
COC(=O)[C@]12C[C@H](CC(=O)N3CCC(c4ccccc4)CC3)C(=O)N(Cc3ccc(Cl)cc3Cl)C1=C[C@H](C1CCCC1)O[C@@H]2C | · | 6 | · | · | · | ·
O=c1c2c3nc4ccccc4nc3n(Cc3ccccc3)c2ncn1Cc1ccco1 | 1 | -10 | 93* | · | 105 | ·
O=C1CCCc2ccccc2N1Cc1ccc(F)cc1 | -1 | · | 3 | 52* | 101 | 1
O=C(CSc1nnc(COc2ccc(Cl)cc2)n1Cc1ccco1)Nc1cccc2ccccc12 | · | 8 | · | · | · | ·
Cn1c(SCC(=O)N2c3ccccc3Sc3ccccc32)nc2ccccc21 | -2 | -1 | -2 | 0 | 94 | ·
CCN(C(=O)[C@H]1CC(=O)O[C@@H]1c1ccccc1)c1ccccc1 | · | -1 | · | · | · | ·
O=C(c1cc(-c2ccco2)nc2ccccc12)N1CCN(Cc2ccccc2)CC1 | -1 | -3 | 3 | 5 | 97 | -3
O=C1C(=O)N(Cc2ccncc2)C(c2cccc(O)c2)/C1=C(\O)c1ccc2c(c1)OCCO2 (stereo not drawn) | 8 | 1 | 4 | -14 | 97 | ·
Cc1ccc(SCC(=O)Nc2cc(C)on2)cc1 | 1 | 7 | 3 | 6 | 100 | ·
O=C(CSc1nnc(-c2ccc(Cl)cc2)n1Cc1ccco1)NCc1ccc2c(c1)OCO2 | 2 | 3 | -1 | 89* | 102 | 0
COc1ccc(N2CCN(C(=O)c3cccc(NC4=NC5CS(=O)(=O)CC5S4)c3)CC2)cc1 (stereo not drawn) | -3 | 4 | -3 | 10 | 96 | ·
COc1ccc(OC)c2sc(NC(=O)c3cccc(N4C(=O)CCC4=O)c3)nc12 | 4 | -4 | 1 | 65* | 97 | 4
O=C(c1cccc(NC2=NC3CS(=O)(=O)CC3S2)c1)N1CCN(c2ncccn2)CC1 (stereo not drawn) | -2 | 1 | 16 | 3 | 99 | -1
CN(C)/N=N/c1nc[nH]c1C(N)=O | · | -4 | · | · | · | ·
CCn1c(COc2ccc(C)cc2)nnc1SCC(=O)Nc1ccc(Oc2ccccc2)cc1 | · | 0 | · | · | · | ·
O=C(N1CCN(c2ccccn2)CC1)N1c2ccccc2Sc2ccccc21 | 2 | 3 | 51 | 67* | 90 | 0
O=C(NCc1ccccc1Cl)C1CCN(C(=O)c2sccc2-n2cccc2)CC1 | -1 | 1 | 4 | -9 | 105 | ·
C[C@H]([C@H](O)c1ccccc1)N(C)C(=O)CN | -2 | 6 | -4 | 51* | 100 | -1
N#C/C(=C/c1ccc(N2CCOCC2)o1)c1nc2ccccc2[nH]1 | -27 | 5 | 2 | -43 | 116 | ·
COc1ccc(/C=N/Nc2cc(N3CCCC3)nc(N3CCCC3)n2)cc1 | -2 | -3 | 72* | -11 | 107 | ·
O=S1(=O)C=CCN1Cc1cn(Cc2ccc(C(F)(F)F)cc2)nn1 | · | -4 | · | · | · | ·
CN(c1ccccc1)S(=O)(=O)c1ccc(NC(=O)c2ccccc2)cc1 | 0 | 0 | 20 | -3 | 94 | ·
Cc1noc(C)c1CSCC(=O)Nc1nc2ccc(S(C)(=O)=O)cc2s1 | -1 | 6 | 1 | 50* | 95 | 0
